# Laboratory results published in PubChem BioAssay (Tox21).
# Values without a mark were called inactive. Calls come from the whole dose curve.
# Target: Gonadotropin-releasing hormone receptor (Homo sapiens) (UniProt P30968)
# Assay: Human gonadotropin-releasing hormone receptor (GnRHR) small molecule agonists, calcium flux assay in GnRHR-HEK293 cells (AID 1920063); note: nearly all actives have a fitted effect of over 35% in size
# Details: calcium flux fluorescence, agonist mode; series mostly up to 57.6 µM; activity change: at the top concentration
# From the text: National Center for Advancing Translational Sciences [NCATS]
# Division of Preclinical Innovation [DPI]
# U.S. Environmental Protection Agency [EPA]
# National Institutes of Environmental Health Sciences [NIEHS]
# National Toxicology Program [NTP]
# U.S. Food and Drug Administration [FDA]
# Gonadotropin-releasing hormone receptor (GnRHR) is a G-protein-coupled receptor (GPCR) and acts (through phospholipase C) to increase intracellular inositol trisphosphate and then release intracellular calcium stores. Cell-based GnRHR-Hek293 calcium influx assay is using HEK293 cells that have been genetically engineered to express the human GnRHR, which activity can be measured by calcium signaling. A compound/drug can activate (agonist) GnRHR that can be monitored by levels of intracellular calcium.
# GnRHR-HEK293 cells developed by Codex Corp contain human GnRHR reporter gene, which was stably integrated into HEK 293 cells. The compound activation can be detected by fluorescence intensity via calcium flux assay. This cell line has been used to screen the Tox21 10K compound library to identify GnRHR agonists.
# GnRHR-Hek293 cells were dispensed at 1500cells/4uL/well in 1536-well black wall/clear bottom plates using a multidrop dispenser. After the assay plates were incubated at a 37 C/5% CO2 incubator for 18 hours, 4 uL of Calcium Dye Solution was added to each well. The plates were incubated at 37 C for 1 hour. For agonist mode, 23 nL of compounds dissolved in DMSO, positive controls or DMSO only was transferred to the assay plate by a pin tool station. The fluorescence intensity in the plates was measured using FDSS 7000EX kinetic plate reader with a filter set of Ex/Em=480/540 for 3 min at 1 sec intervals. Each test compound was measured at 15 concentrations and in triplicates.
# % is set by controls: 0 for no effect and ±100 for the full control effect.
# Sequence of Gonadotropin-releasing hormone receptor (Homo sapiens) (P30968 whole entry, looked up): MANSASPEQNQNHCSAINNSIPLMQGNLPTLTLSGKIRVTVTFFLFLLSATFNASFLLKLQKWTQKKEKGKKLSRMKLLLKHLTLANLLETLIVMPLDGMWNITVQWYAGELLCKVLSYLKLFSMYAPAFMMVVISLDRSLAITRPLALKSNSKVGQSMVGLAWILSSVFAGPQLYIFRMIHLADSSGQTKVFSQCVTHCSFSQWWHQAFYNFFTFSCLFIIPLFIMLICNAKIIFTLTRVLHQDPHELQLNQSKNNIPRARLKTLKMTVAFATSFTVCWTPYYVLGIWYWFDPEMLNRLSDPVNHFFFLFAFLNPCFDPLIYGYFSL
row,Structure (SMILES),activity change
1,CCCC(=O)OCOC(=O)C1=C(C)NC(C)=C(C(=O)OC)C1c1cccc(Cl)c1Cl (stereo not given),"-0.349% [at 26.4 µM, hits give high values]"
2,CC(=O)C(C)=O,-0.26%
3,CCCCC(CC)COC(=O)c1ccccc1O (stereo not given),"2.43% [at 26.4 µM, hits give high values]"
4,CC(C)Cc1nccs1,2.06%
5,Cc1ccc2c(Cl)cc(Cl)c(O)c2n1,"-1.13% [at 26.4 µM, hits give high values]"
6,O=C(O)c1ccc2c(c1)nc(C(=O)NC1CCN(C3CC3)CC1)n2Cc1cc(-c2ccc(Cl)s2)on1,"-0.0073% [at 11.8 µM, hits give high values]"
7,NC(=O)c1cn(Cc2c(F)cccc2F)nn1,"0.853% [at 26.4 µM, hits give high values]"
8,O=C1c2ccccc2C(=O)C1c1nc2ccccc2c(Br)c1O,-0.0577%
9,CN1CC(=O)NC1=N,"0.645% [at 26.4 µM, hits give high values]"
10,CCC=O,3.38%
11,CN(C)CCCOC1(Cc2ccccc2)CCCCCC1,"11.8% [at 26.4 µM, hits give high values]"
12,CCN(CC)C(C)=O,-0.196%
13,O=C(O)CCNC(=O)c1ccccc1,"-1.33% [at 26.4 µM, hits give high values]"
14,C[Si]1(C)O[Si](C)(C)O[Si](C)(C)O1,4.91%
15,CCCCCCC(O)CO (stereo not given),-0.0044%
16,OC1(c2ccccc2)CCNCC1,"-1.36% [at 26.4 µM, hits give high values]"
17,CCCCC(=O)OCC(=O)[C@H]1[C@H](C)C[C@H]2[C@@H]3C[C@H](F)C4=CC(=O)C=C[C@]4(C)[C@@]3(F)[C@@H](O)C[C@@]21C,"-0.577% [at 26.4 µM, hits give high values]"
18,Nc1nc2c(ncn2CCC(CO)CO)c(=O)[nH]1,"-0.206% [at 26.4 µM, hits give high values]"
19,CCOC(=O)Cn1cccc1-c1nc(-c2ccc(OC)cc2)c(-c2ccc(OC)cc2)s1,"-0.262% [at 26.4 µM, hits give high values]"
20,O=C(O)c1ccccc1Cl,-0.412%

row,Structure (SMILES),activity change
1,Cc1ccc(N)nc1,-0.722%
2,O=S(=O)(O)c1ccc(Cl)cc1,0.0403%
3,COc1ccccc1Oc1c(NS(=O)(=O)c2ccc(C(C)(C)C)cc2)nc(-c2ncccn2)nc1OCCO,"-0.0834% [at 26.4 µM, hits give high values]"
4,CN1CCOC(c2ccccc2)c2ccccc2C1 (stereo not given),"-0.249% [at 26.4 µM, hits give high values]"
5,COc1ccc(N)c([N+](=O)[O-])c1,0.277%
6,CN1C(=O)N(c2ccccc2Br)Cc2cnc(Nc3ccc4c(c3)OCC(CO)O4)nc21 (stereo not given),5.04%
7,C/C=C(/C(=C/C)c1ccc(O)cc1)c1ccc(O)cc1,"-0.802% [at 26.4 µM, hits give high values]"
8,CCCCCCOC(=O)C(C)C,-0.186%
9,CN(C)CCC[C@@]1(c2ccc(F)cc2)OCc2cc(C#N)ccc21,"0.584% [at 26.4 µM, hits give high values]"
10,CC(O)COC(C)(C)C (stereo not given),0.152%
11,CCCC(C)C,1.98%
12,CN1CN(C)CN(C)C1,-0.153%
13,O=C(Nc1ccc(Cl)c(Cl)c1)C1CC1,"-0.001% [at 26.4 µM, hits give high values]"
14,O=C(O)C1(C(=O)O)CCC1.[NH2-].[NH2-].[Pt+2],"-1% [at 26.4 µM, hits give high values]"
15,CC(=O)Nc1ccc(S(=O)(=O)Nc2cc(C)on2)cc1,"1.11% [at 26.4 µM, hits give high values]"
16,CC(C)C[C@@H]1[C@H](c2ccccc2)OC(=O)N1CCCN1CCCCCC1,"-0.377% [at 26.4 µM, hits give high values]"
17,CCOC(=O)C(=O)CCCCCCl,"0.0284% [at 26.4 µM, hits give high values]"
18,Cc1nc2n(c(=O)c1CCN1CCC(c3noc4cc(F)ccc34)CC1)CCCC2,"1.64% [at 26.4 µM, hits give high values]"
19,COCCO,0.853%
20,CC(C)=CCC/C(C)=C/CC/C(C)=C/C(=O)OCC(=O)[C@@]1(O)CC[C@H]2[C@@H]3CCC4=CC(=O)C=C[C@]4(C)[C@H]3[C@@H](O)C[C@@]21C,"7.59% [at 26.4 µM, hits give high values]"
